Source: PubChem BioAssay AID492956 (The Scripps Research Institute Molecular Screening Center, 2010)
Hit rate of the full screen: of about 340,000 compounds, about 3,300 (0.97%) were called active. The sample as a whole holds a higher share of actives than the screen did. Values without a mark were called inactive.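 The calls were made as follows: active = inhibition above the mean over all tested compounds plus 3 SD (cut at about 30% in these data); inactive = the rest.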

These molecules were tested against Platelet-activating factor acetylhydrolase 2, cytoplasmic (Homo sapiens) (UniProt Q99487) (assay: inhibition of cytoplasmic PAF acetylhydrolase 2 – biochemical, fluorescence polarization, human, primary screen (AID 492956;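 also: inhibitors block probe labeling of enzyme so polarization drops; 0% = enzyme with DMSO and 100% = wells lacking PAFAH2 protein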)). Settings: recombinant PAFAH2, FP-rhodamine activity probe, at 3.39 µM, stronger effect = higher value.
Work on `COc1ccc(Nc2nc(N)nc(CSC(=S)N3CCC(C)CC3)n2)cc1` yielded an inhibition of 5.5%.
`CC1CCCCC1NC(=O)CCS(=O)(=O)c1ccc2c(c1)NC(=O)CO2` (stereo not given) was tested, and the inhibition was 26.2%.
`COCCNC(=O)c1snc2ccc(Cl)cc12` was tested, and the inhibition was -2.13%.
Molecule `CCOC(=O)C1C(=O)OC2(CCCC2)C1C(=O)OCC` (stereo not given) has an inhibition of -3.56%.
`CN(C)S(=O)(=O)c1cccc(NC(=O)COC(=O)/C=C/c2cccs2)c1` was tested, and the inhibition was 72.2% (active).
In the case of `C=CCOc1ccc(/C=C/C(=O)OCC(=O)NC2CCCCCC2)cc1`, the inhibition is reported as 77% (active).
`COc1cc(CCC(=O)OCC(=O)Nc2cccc(S(N)(=O)=O)c2)cc(OC)c1OC` gave an inhibition of 8.16%.
`O=C(COC(=O)/C=C/c1ccc(S(=O)(=O)N2CCCCCC2)cc1)NCc1ccccc1Cl` was tested, and the inhibition was 33.9% (active).
Work on `CCOc1cc(-c2conc2N)cc(OCC)c1OCC` yielded an inhibition of -0.29%.
With `O=[N+]([O-])c1cc(Cl)cc(/C=N/NC(=S)Nc2cc(S(=O)(=O)N3CCOCC3)ccc2Cl)c1O` the inhibition was 85.2% (active).
Work on `CCN(CC(=O)NCc1ccc(Cl)cc1)C(=O)c1c(C)noc1C` yielded an inhibition of -0.36%.
In the case of `CC1CCCCN1C(=O)Cn1c(=O)oc2cc(S(=O)(=O)N3CCCCC3)ccc21` (stereo not given), the inhibition is reported as 0.32%.
`COc1ccc(C(=O)O/N=C(\N)Cc2ccc(Cl)cc2Cl)cc1OC` was tested, and the inhibition was 85.3% (active).
`CCn1c(CNC(=O)c2ccccc2)nnc1SCC(=O)N1CCN(c2ccccc2)CC1` was tested, and the inhibition was -4.72%.
In the case of `O=C(COC(=O)c1cccs1)NCc1cccs1`, the inhibition is reported as 44.2% (active).
`COc1ccc(S(=O)(=O)NCC(=O)NCc2cc(=O)n(C)c(=O)n2C)cc1F` gave an inhibition of -4.5%.
`Cc1cccc(C(=O)Nc2ccc(C(=O)N/N=C/c3cccc(C)n3)cc2)c1` was tested, and the inhibition was -6.77%.
`Cn1c(Cn2nnc3ccccc32)nnc1SCC(=O)c1ccccc1F` showed an inhibition of -0.21%.
Work on `COc1ccc([N+](=O)[O-])cc1NC(=O)COC(=O)/C=C/c1ccco1` yielded an inhibition of 14.1%.
`O=C(Nc1cccc(S(=O)(=O)NC2=NCCC2)c1)c1ccc(F)cc1F` was tested, and the inhibition was -3.56%.
`CCN1CCN(c2ccc(S(=O)(=O)N3CCCCC3)cc2NC(=O)Cc2c(Cl)cccc2Cl)CC1` was tested, and the inhibition was 12.9%.
Work on `CCOc1ccc(S(=O)(=O)N2CCCCC2)cc1NC(=O)CN1CCCC1c1cccs1` (stereo not given) yielded an inhibition of -0.88%.
Work on `CC1CC(C)CN(C(=O)COC(=O)c2ccc3ncsc3c2)C1` (stereo not given) yielded an inhibition of 9.71%.
`Cc1noc(C)c1C(=O)NC(C)c1ccc2c(c1)OCO2` (stereo not given) gave an inhibition of -1.75%.
For `Cc1cc(C(=O)COc2ccccc2Cl)c(C)n1C1CC1`, the inhibition was 0.58%.
